# In the supplement of paper PMC6555819:
# Columns and labels:
# Assay in all cases: PBM binding z-score (relative to random genomic background probes); higher = stronger binding; sequences stand for … in GC…GCGATTGACAGCGTAGAATGAAGG
# [1] = tested on: FXR:RXRa (NR concentration 270 nM, RXRa partner concentration 90 nM)
# Outline: (§1)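 Binding z-scores were set against random background probes. The data came from custom Agilent 4×180K protein-binding microarrays carrying double-stranded probes with 34-nt variable regions, incubated 1 h with ligand-free nuclear receptor dimers. Partner-specific antibodies detected binding, and scanned fluorescence was regression-normalized.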
# [2] = tested on: LXRa:RXRa (NR concentration 270 nM, RXRa partner concentration 90 nM)
# Outline: as §1
# [3] = tested on: LXRa homodimer (NR concentration 270 nM)
# Outline: as §1
# [4] = tested on: LXRb:RXRa (NR concentration 270 nM, RXRa partner concentration 90 nM)
# Outline: as §1
# [5] = tested on: LXRb homodimer (NR concentration 270 nM)
# Outline: as §1
# [6] = tested on: PPARa:RXRa (NR concentration 270 nM, RXRa partner concentration 90 nM)
# Outline: as §1
# [7] = tested on: PPARg:RXRa (NR concentration 180 nM, RXRa partner concentration 90 nM)
# Outline: as §1
# [8] = tested on: PPARg:RXRa 270nM:90nM, anti-RXR (NR concentration 270 nM, RXRa partner concentration 90 nM)
# Outline: as §1
# [9] = tested on: PPARg:RXRa 30nM:10nM, anti-RXR (NR concentration 30 nM, RXRa partner concentration 10 nM)
# Outline: as §1
# [10] = tested on: PPARg:RXRa 90nM:30nM, anti-RXR (NR concentration 90 nM, RXRa partner concentration 30 nM)
# Outline: as §1
# [11] = tested on: PPARg:RXRa DBDmut IVT, anti-RXR (DBD mutation: RXRa K156A/R161A, NR concentration 270 nM, RXRa partner concentration 90 nM)
# Outline: as §1
# [12] = tested on: PPARg:RXRa IVT, anti-PPARg (NR concentration 270 nM, RXRa partner concentration 90 nM)
# Outline: as §1
# [13] = tested on: PPARg DBDmut:RXRa IVT, anti-PPARg (DBD mutation: PPARg1 K132A/R137A, NR concentration 270 nM, RXRa partner concentration 90 nM)
# Outline: as §1
# [14] = tested on: PPARg DBDmut IVT, anti-PPARg (DBD mutation: PPARg1 K132A/R137A, NR concentration 270 nM)
# Outline: as §1
# [15] = tested on: PPARg homodimer (NR concentration 180 nM)
# Outline: as §1
# [16] = tested on: PXR:RXRa (NR concentration 270 nM, RXRa partner concentration 90 nM)
# Outline: as §1
# [17] = tested on: PXR homodimer (NR concentration 270 nM)
# Outline: as §1
# [18] = tested on: RARa:RXR (NR concentration 270 nM, RXRa partner concentration 90 nM)
# Outline: as §1
# [19] = tested on: RARa homodimer (NR concentration 270 nM)
# Outline: as §1
# [20] = tested on: RARb:RXRa (NR concentration 270 nM, RXRa partner concentration 90 nM)
# Outline: as §1
Sequence,PBM binding z-score [1],PBM binding z-score [2],PBM binding z-score [3],PBM binding z-score [4],PBM binding z-score [5],PBM binding z-score [6],PBM binding z-score [7],PBM binding z-score [8],PBM binding z-score [9],PBM binding z-score [10],PBM binding z-score [11],PBM binding z-score [12],PBM binding z-score [13],PBM binding z-score [14],PBM binding z-score [15],PBM binding z-score [16],PBM binding z-score [17],PBM binding z-score [18],PBM binding z-score [19],PBM binding z-score [20]
TCGAGTAGGTTACCAATGGGCCATTCAGCTTTCT,0.506,1.7,-0.585,0.464,-1.18,1.09,0.383,1.13,0.927,1.04,3.13,2.59,-1.01,-0.848,-0.318,0.108,-0.851,0.175,-0.737,0.862
TCTTGTAGATCAAGCAGGTGAAGAAAGCCTGAGT,0.239,0.182,-0.332,-0.145,-0.467,0.527,-0.404,1.19,2.61,2.07,1.7,0.945,0.265,-0.33,-0.0595,0.043,-0.139,0.061,-0.384,-0.159
TCTGCTAGGTTAACGATGGTCAGCTAATCTGCTA,-1.53,0.817,-0.894,-0.156,-0.756,0.393,-0.117,0.909,1.45,1.06,2.11,1.89,-0.412,-0.772,-1.29,-0.232,-0.501,0.0866,-0.99,1.15
TGTCAAAGTTCAAAGGTAACATAAGTATCCACAC,7.47,6.45,4.6,5.05,2.12,6.03,8.82,7.65,5.46,7.34,0.298,4.93,1.53,2.04,3.31,5.72,4.18,6.28,1.65,5.24
TCATATCGGTAAAGGTGAAAGTCGAACGATATGA,0.139,1.31,-0.173,1.35,-0.304,2.77,1.89,3.12,3.8,3.48,1.56,2.05,0.818,0.266,0.769,0.507,-0.566,1.62,0.00667,1.98
ACTATTAGTTGTGACGAGGGCAACCGATAGGTTG,-0.101,-0.0626,-0.0175,-0.0591,-0.181,0.388,0.623,0.256,-0.152,0.259,0.298,0.518,0.938,1.19,0.35,0.597,-0.0621,0.536,0.293,1.06
TCTATTAGTTGATTAGGGGAACCGAAACAGCGGA,0.954,0.771,0.585,0.845,1.38,0.915,0.0434,2.05,4.11,2.94,2.55,0.819,0.627,1.48,1.45,0.576,0.595,0.544,2.06,0.416
TCATATAGGTAAAAGGTGATAGTCGGTGTGGTAA,1.41,1.28,0.217,1.35,0.351,4.6,8.06,7.95,8.2,8.56,5.2,4.18,1.26,1.38,1.66,0.875,0.988,1.84,1.85,1.17
ACAGACAGGTGATGAAAGTAACTCAGGCTATCAT,-0.313,-0.244,-0.212,-0.34,-0.446,-0.12,0.596,-0.0784,-0.0592,-0.305,-0.123,0.107,0.648,-0.00926,-0.948,-0.313,0.153,-0.63,-0.762,0.0648
ATCGAAAGGTCGAGGTGAGTACAGAGAAAGGGAA,4.22,3.51,0.276,2.53,0.653,4.64,3.5,3.96,1.38,2.61,0.64,2.65,1.01,0.9,1.64,3.27,0.251,3.11,1.29,4.14
ACAGACAGGTGATGAAGGTAACTCGGGCTATCAT,-0.17,0.107,-0.351,-0.291,-0.168,0.0611,0.471,-0.0859,-0.0607,-0.242,0.382,0.0218,-0.282,-0.148,0.503,-0.0935,0.344,0.209,0.291,0.263
GCTGCTAGGTCAGGTTGGTCAGCTAGCGGGTACG,1.15,0.736,-0.0466,0.193,-0.466,1.36,-0.0149,0.792,-0.603,0.329,2.9,1.88,-0.638,-1.03,0.481,0.0467,-1.01,0.604,-0.467,3.38
GATCCAGGGTCAAGGCCAGAGTACGCGTATTGAT,6.77,4.23,-0.34,3.91,-0.536,5.78,5.86,5.78,2.2,4.41,2.29,3.75,0.299,0.301,2.21,4.33,0.0901,5.29,0.437,4.49
CAAACTAGGTCATGGTCAAAGTCGGTTTGTGCCA,3.73,2.64,0.245,1.94,0.0742,4.74,8.15,6.86,4.7,6.63,8.43,8.57,2.9,1.82,2.21,1.75,-0.231,2.44,0.58,4.01
AGTCAAAGTTCAGGACGAGGTAACTTAAAGCACG,4.45,3.83,1.38,2.1,0.364,3.59,4.72,4.85,2.02,3.7,-0.0506,2.05,0.457,0.0759,1.75,3.24,1.4,2.84,1.02,4.25
CCGACTGGGGCATGAGGTTACCATAAGCCAGCCC,0.319,1.56,-0.254,0.386,-1.09,1.72,2.04,2.41,0.402,1.62,3.01,3.6,-1.07,-0.773,0.383,0.287,-0.219,1.06,-0.49,1.42
CGAACTAGGTCATGGACAGTGAATCTCCGCACGC,3.63,2.28,0.076,1.46,-0.358,4.61,7.41,6.4,3.88,6.02,8.13,8.2,2.01,1.53,1.69,1.36,-0.279,2.43,0.353,3.61
GCTTGTAGATCAAGGTTACGAAAGACTAAGCTAA,0.195,1.01,-0.347,0.883,-0.378,1.97,0.804,1.64,0.408,1.13,1.65,1.67,-0.122,-0.483,0.354,0.724,-0.00407,1.23,0.273,0.947
CCTTGCGGGTCAAGGTTATAGCACGGGTGGTACG,4.66,3.22,0.11,2.6,-0.432,4.96,5.05,5.18,2.05,4.21,3.71,5.26,-0.0608,-0.506,2.01,2.93,0.309,3.7,0.296,3.82
GGAACGAGGGCAAAGTTGATAGAATCTGTCGACG,1.44,1.1,-0.584,1.01,-0.45,4.17,6.84,7.15,6.22,7.35,4.01,4.36,0.353,-0.207,0.397,1.25,0.121,1.74,-0.438,2.32
CAAACTAGGTCAAGAAAGGTCAAAGTCGAATGAC,7.13,7.84,7.14,6.98,2.48,6.35,8.96,7.74,5.91,7.85,8.14,8.39,1.43,1.46,4.85,6.73,3.25,7.01,3.23,5.44
CCTACTGGGCCATCAGGTCATCGATATCAACGTT,1.37,1.07,0.687,1.38,-0.672,2.79,3.18,3.65,1.59,3.22,4.21,5.09,-0.466,-0.676,1.03,1.5,-0.0162,2.04,-0.0284,2.39
CCTATTATTTGACCATAAGGGCAACCGAAGCTCG,1.29,0.777,1.8,1.02,1.25,0.882,0.551,0.728,0.155,0.461,0.801,1.15,0.688,1.57,3.21,0.9,2.77,1.05,4.4,1.64
TCTTGTAGATCATCAGGAGGTTAAGAAAGATCGA,0.0818,1.07,-0.0921,0.94,-0.422,1.1,-0.109,1.34,2.4,1.84,1.49,0.887,1.1,-0.169,-0.101,0.787,-0.453,0.957,-0.298,0.52
CCAACTAGGTCACCGGAAGGTCAAAGTCCGCATG,6.49,5.96,5.35,5.35,1.43,5.81,9.14,7.51,5.79,6.94,8.42,8.36,0.902,1.2,9.32,6.17,2.46,7.7,4.05,5.15
AGAATGAGGTTACCAAAGATTAGGGAAACGCTTG,1.75,4.54,-0.368,1.72,-0.268,3.31,2.43,2.72,1.12,1.93,4.05,3.59,1.65,0.534,0.398,1.15,-0.168,1.88,0.039,2.06
GGCACGAGGGCATTCGAGTTGATAGCATGGCGAT,1.22,1.79,-0.515,0.139,-1.26,0.942,0.663,0.216,-0.477,-0.229,1.63,0.977,-1.13,-1.45,-0.356,3.77,1.72,0.606,-0.627,1.95
TCTAGTTGGACAAAGGTCACACACTCGAAATGCG,5.55,5.75,3.58,5.38,1.83,6.21,9.82,8.72,9.32,9.4,2.65,5.02,0.884,1.01,4.09,5.7,1.81,6.59,2.98,5.11
